Compound activity from PubChem BioAssay.
HCV inh: HCV inhibition; AID 651820; hit rate 3.4% among 340,000; Huh7.5.1 HCVcc-Cre infection, luciferase reporter, 44 h; Potency, µM (top dose mostly 41.8 µM), usual class: inhibitors; active means well fitted inhibition curve with a large enough effect; inconclusive means small, poorly fitted or top-dose-only effect, or another doubt; inactive means no such curve, though single readings can be large or run the other way
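A cell-based infection assay in which seeded cells (1,000 per well) receive test compound after 4 h, are inoculated with HCVcc-Cre at approximately 0.5 moi, and are incubated 44 h before luminescence detection.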
FMDV inh: antivirals against foot and mouth disease virus; AID 1159524; FMDV antiviral cell-based qHTS; Potency, µM (series often up to 57.9 µM), most hits filed as inhibitors; hit rate 1.2% among 410,000; calls by dose curve; tested in HEK293T cells; further: read-out not given here; nearly all actives have a fitted effect of over 45% in size
HCMV inh: blocks human cytomegalovirus replication | HFF cells, HCMV-luciferase reporter, 72 h; stronger effect = lower value | activity change, negative = inhibition, % at 57.5 µM | hit rate 4.5% among 410,000; in the data active means activity change below about -60%; inconclusive means no clear call, values can overlap the other calls; inactive means above about -39%
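Two-dose cell screen: HFF monolayers treated with compounds and infected with luciferase-expressing HCMV at 1 PFU/cell, 72 h at 37C, then lysed for luciferase measurement.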
Marburg entry inh: blocks Marburg virus binding to or entry into cells; Marburg virus pseudotyped entry inhibition, cell reporter; Potency, µM (series often up to 37.8 µM), actives largely listed as inhibitors; hit rate 1.8% among 300,000; calls by dose curve; tested in HEK293 cells
LASV entry inh: inhibitors of Lassa virus binding or cell entry | Lassa virus pseudotype entry inhibition, cell reporter | Potency, µM (titrated, usually from 37.9 µM), most hits filed as inhibitors | hit rate 1.2% among 300,000 | AID 540256; calls by dose curve; tested in HEK293 cells; further: nearly all actives have a fitted effect of over 50% in size
Hits are given with their value; – = inactive; ? = inconclusive; · = no result given; ! = not confirmed by another sample. Only some compounds are listed: those with a hit (about 7.9% of all), similar ones and a draw of the others.

SMILES | HCV inh | FMDV inh | HCMV inh | Marburg entry inh | LASV entry inh
CN1C2CCC1CC(N(CCc1ccccc1)C(=O)c1ccc(Cl)cc1)C2 (stereo unspecified) | – | – | – | · | ·
CO/N=C(\c1nonc1N)N1CCN(c2ccc(Cl)cc2[N+](=O)[O-])CC1 | ? | 35.5µM | – | ? | ?
N#Cc1ccsc1NC(=O)CCc1ccccc1 | ? | – | – | ? | ·
Cc1cc(NC(=O)CCl)on1 | ? | ? | -68 | – | –
COc1cccc(N2CCN(C(=O)C3CCCN(S(=O)(=O)c4ccc5c(c4)oc(=O)n5C)C3)CC2)c1 (stereo unspecified) | 13µM | ? | -79! | – | –
O=C(NCC1Cc2cccc(-c3cccnc3)c2O1)c1cc(-c2ccccc2)n[nH]1 (stereo unspecified) | · | – | · | · | ·
C=CCn1c(=N)n(CC(=O)c2ccc(Br)s2)c2ccccc21 | ? | – | -74 | ? | ?
Cc1cccc(-n2cc[nH]c2=S)c1C | – | – | -69 | ? | –
CSc1ncc2c(n1)-c1ccccc1N(Cc1ccccc1)S2(=O)=O | · | – | – | · | –
O=C1[C@H](Cc2ccccc2)NCCCC[C@@H](c2ccc(Cl)cc2)N1Cc1ccccc1 | – | – | – | · | ·
COCCN(C(=O)c1cc2c(s1)CCCCC2)c1c(N)n(Cc2ccccc2)c(=O)[nH]c1=O | – | – | ? | ? | –
C=C=CCCN1C(=O)NC(c2ccccc2)C(C(=O)OC)=C1C (stereo unspecified) | · | · | · | – | ·
CC(=O)c1cccc(NC(=S)Nc2ccn(Cc3cccc4ccccc34)n2)c1 | 11.2µM | – | ? | ? | ?
Cc1ccsc1C(=O)N1CCCC(N2CCN(c3cccc(Cl)c3)CC2)C1 (stereo unspecified) | ? | ? | -64 | · | ·
CC(=O)c1ccc(N2CCN(CC(O)COC(c3ccccc3)c3ccccc3)CC2)cc1 (stereo unspecified) | 3.98µM | – | – | ? | –
CC1CCc2nc3ncn(Cc4ccccc4C#N)c(=O)c3cc2C1 (stereo unspecified) | · | – | – | · | –
Cc1scc(C(=O)NNC(=S)NC(C)c2ccccc2)c1C (stereo unspecified) | – | – | -78 | – | –
CCc1cccc(NC(=O)CSc2ncc3c(n2)-c2ccccc2N(Cc2ccccc2C)S3(=O)=O)c1 | · | – | – | · | –
O=c1c2c3c(sc2n(CCN2CCOCC2)c(=O)n1Cc1ccco1)CCCCC3 | 10µM | – | -95.5 | ? | ?
COc1ccc(NC(=O)COc2ccccc2F)cc1S(=O)(=O)N1CCCCC1 | ? | – | – | – | ?
COc1ccc(/C=C/C(=O)c2cc(Cl)cc(Cl)c2O)c(OC)c1 | ? | – | ? | – | –
CCOc1ccccc1NC(=O)Cn1c(=O)n(CCC(C)C)c(=O)c2cccnc21 | · | – | – | – | ·
CNC(=S)NNC(=O)COc1ccccc1C | – | · | ? | – | –
COc1ccc([C@@H]2C(C#N)=C(C)NC3=C2C(=O)c2ccccc23)cc1 | · | · | · | – | ·
O=C(NCCc1nnc2n1CCN(Cc1ccc3c(c1)CCO3)CC2)c1ccco1 | · | – | · | · | ·
SMILES | HCV inh | FMDV inh | HCMV inh | Marburg entry inh | LASV entry inh
Cc1ccc(OCC(=O)Nc2cc(C(=O)O)cc(C(=O)O)c2)cc1C | – | – | -65 | – | –
CC(=O)N1CCC(=NNc2ccc(S(=O)(=O)N3CCOCC3)cc2[N+](=O)[O-])CC1 | ? | – | – | – | ?
Cc1ccc(Nc2nc3ccc(C)cc3nc2-n2nc(C)cc2C)c(C)c1 | · | – | – | – | –
Cc1ccc(CN2CCC(CNC(=O)c3cnn(-c4ccccc4)c3C3CCN(C(=O)OC(C)(C)C)CC3)CC2)cc1 | · | – | – | · | –
Cc1ccccc1-n1c(/C=C/c2c(C)n(C)c3ccccc23)nc2ccccc2c1=O | · | – | – | · | –
O=C1CCCC2=C1C(c1ccc(OS(=O)(=O)c3ccc(Cl)cc3)cc1)C1=C(CCCC1=O)O2 | 13µM | – | – | – | –
CCCN1CCC(=NNc2ccc(S(=O)(=O)N3CCOCC3)cc2[N+](=O)[O-])CC1 | ? | – | -73 | ? | ?
N#Cc1ccsc1NC(=O)CCN1CCN(C(c2ccccc2)c2ccccc2)CC1 | ? | – | – | 10µM | ?
COc1cc2c(-c3ccc4[nH]ccc4c3)c(-c3ccc(C#N)cc3)oc(=O)c2cc1OC | 11.2µM | – | – | – | ·
CNS(=O)(=O)c1cccc(C(=O)OCCCOC(=O)c2cccc(S(=O)(=O)NC)c2)c1 | 11.2µM | – | – | – | ?
Cc1cc(N2CCN(C)CC2)nc2ccc(NC(=S)NCCCN3CCc4ccccc4C3)cc12 | 11µM | – | – | 4µM | ?
COc1ccc(CN(C)C(=O)c2cc(-c3ccccc3)nc3ccc(C)cc23)c(OC)c1OC | 10µM | – | · | ? | ?
CCCc1nnc(N2C(=O)c3oc4ccc(F)cc4c(=O)c3C2c2ccc(C(=O)OC)cc2)s1 (stereo unspecified) | · | – | – | – | –
COc1ccc(C(=O)O)cc1Nc1nc2ccc(C)cc2n2cnnc12 | · | – | – | – | ·
O=S(=O)(c1ccc(Br)cc1)N1CCN=C1SCc1cccnc1 | – | – | -69 | · | ·
CCc1ccc(NC(=O)c2ccc(F)c(S(=O)(=O)N3CCC4(CC3)OCCO4)c2)cc1 | · | – | -89.9 | · | ?
COc1ccc(Cn2c(C(=O)O)c(CNC3CCCCCC3)c3ccc(OC)cc32)cc1 | · | – | -100 | · | –
COc1cccc(C(=O)Nc2cccc(NC(=O)c3ccccc3Cl)c2)c1 | – | – | -97 | · | ·
COc1ccc(S(=O)(=O)Oc2ccc(C(=S)N3CCOCC3)cc2OC)cc1 | ? | ? | – | ? | –
Cc1ccc(C(=O)C2CCN(CC(=O)Nc3ccccc3C)CC2)cc1 | ? | – | -63 | ? | ·
Cc1cc(-n2c(C)cc(C(=S)N3CCOCC3)c2C)ccc1Br | ? | ? | -66 | – | –
NNc1nnc2c3cc(F)ccc3n(CCc3ccccc3)c2n1 | ? | – | -94 | 10µM | ?
COc1ccc(-c2cc(C(F)(F)F)nc(SCC(=O)N3CCCCC3)n2)cc1 | · | – | ? | – | –
Cc1c(N2C(=O)/C(=C/c3ccccc3)SC2=S)c(=O)n(-c2ccccc2)n1C | – | – | ? | – | –
CN(C)CCCN(Cc1cc2cc3c(cc2[nH]c1=O)OCO3)C(=S)Nc1ccccc1 | ? | – | – | ? | ?
SMILES | HCV inh | FMDV inh | HCMV inh | Marburg entry inh | LASV entry inh
COc1ccc(/C=C2\SC(=O)N=C2N)cc1OC | – | – | – | – | –
COc1cc2c(C#N)c(N3CCN(c4ccccc4OC)CC3)nc(N)c2c(N)n1 | ? | 40µM | – | ? | 11µM
Oc1ccc(N=Nc2n[nH]c(-c3ccc(Br)cc3)n2)cc1 | – | – | -87.8 | ? | ?
Cn1cc(-c2cc3c(Nc4ccc(OC(F)(F)F)cc4)nccc3[nH]2)cn1 | · | · | -65 | · | ·
COc1ccc(Br)cc1CNC(=O)c1ccc(-n2c(C)cc3c2CCC(C)C3)cc1 (stereo unspecified) | · | – | – | · | ?
Brc1ccc(-c2csc(-c3c[nH]c4ccccc34)n2)cc1 | 6.31µM | – | – | ? | –
O=C(/C=C/c1ccc2c(c1)OCO2)c1c(O)n(CCc2ccccc2)c(=O)[nH]c1=O | – | 12.6µM | -84.5 | – | ?
CCCCN(CC)CCNC(=O)Cn1cc2c(n1)-c1c(oc(C(=O)N3CCCC3)c1C)CC2 | – | – | -61! | · | –
O=C1/C(=C\c2ccc(Cl)c(Cl)c2)CN(C(=O)CCN2CCOCC2)C/C1=C/c1ccc(Cl)c(Cl)c1 | ? | 3.2µM | -102 | ? | ?
